PAD4 FP inh – human PAD4 inhibitors, primary screen, biochemical, fluorescence polarization, 1536-well format; inhibition, % at 6.36 µM; 0.41% of 330,000 active; AID 485272, 2010; recombinant PAD4, RCA probe fluorescence polarization; Protein-arginine deiminase type-4 (Homo sapiens), Q9UM07;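 active = percent inhibition above a cutoff equal to the mean of all tested compounds plus 3 SD, cut at about 15% in these data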
PRMT1 inh – PRMT1 methyltransferase inhibitors, primary screen, biochemical, fluorescence polarization. recombinant PRMT1, activity-based probe fluorescence polarization. inhibition, % at 2.79 µM. 1.3% of 370,000 active. AID 652257, 2013;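 active = inhibition above about 21% made by adding two undisclosed values, limit read from the data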
TCR CD3 inh – inhibitors of human TCR-CD3 interaction, primary screen, biochemical, fluorescence, TAMRA-labeled TCR probe; inhibition, % at 9.4 µM; 0.37% of 360,000 active; AID 651800, 2012; in the data active = inhibition above about 19%;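 note: recombinant mutant TCR 2C K166C tagged with TAMRA read by polarization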
Fam108B counter – mouse Fam108B serine hydrolase inhibitors, primary screen, counter-screen for RBBP9 inhibitor project, biochemical, fluorescence polarization; recombinant Fam108B, FP-Rh probe fluorescence polarization; inhibition, % at 9.51 µM; 0.33% of 300,000 active;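 active = inhibition above the screen mean inhibition plus 3 SD, computed separately per campaign, cut at about 18% in these data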;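 note: inhibitors lower polarization as less probe binds the enzyme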
PME-1 primary – PME-1 inhibitors via competitive probe labeling, primary screen, biochemical, fluorescence polarization, FP-Rh probe, HTS | Protein phosphatase methylesterase 1 (Homo sapiens), Q9Y570 | recombinant PME-1 | inhibition, % at 5.9 µM | 0.53% of 320,000 active | AID 2130, 2009;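 active = inhibition above the campaign mean of all compounds plus 3 SD, cut at about 26% in these data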;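 note: competitive labeling of PME-1 active site by serine hydrolase directed probe; inhibitors block probe labeling so polarization falls and inhibition rises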
Target sequence (Q9Y570 whole entry, looked up): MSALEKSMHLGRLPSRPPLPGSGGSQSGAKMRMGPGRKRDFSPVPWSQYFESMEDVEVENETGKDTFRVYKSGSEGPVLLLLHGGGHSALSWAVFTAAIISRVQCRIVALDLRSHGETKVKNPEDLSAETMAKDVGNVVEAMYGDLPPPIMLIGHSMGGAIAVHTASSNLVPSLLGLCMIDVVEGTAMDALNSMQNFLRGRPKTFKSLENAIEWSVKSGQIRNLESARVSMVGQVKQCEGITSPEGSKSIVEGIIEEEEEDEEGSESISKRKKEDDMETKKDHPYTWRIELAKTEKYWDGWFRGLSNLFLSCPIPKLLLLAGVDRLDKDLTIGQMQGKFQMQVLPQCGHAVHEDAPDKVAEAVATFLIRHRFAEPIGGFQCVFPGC
SIAE primary – human SIAE inhibitors, primary screen, biochemical, fluorescence polarization, FP-Rh probe, 1536-well HTS | Sialate O-acetylesterase (Homo sapiens), Q9HAT2 | SIAE FP-Rh probe binding | inhibition, % at 9.66 µM | 0.69% of 370,000 active | AID 1053197, 2014;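 active = inhibition above a cutoff: mean of compounds within the control limits plus 3 SD of those, cut at about 17% in these data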
A number is an active result. Hits are enriched below; roughly 2.6% of the tested compounds scored in any of these assays.

`O=C(CCc1ccccc1)N[C@H]1[C@H](OC(=O)c2ccc3ccccc3n2)CCC[C@@]12C(=O)N(Cc1ccccc1)c1ccccc12` gave PRMT1 inh inactive and SIAE primary inactive.
For COc1ccc(S(=O)(=O)Nc2nnc(CC(C)C)s2)cc1 the results were PAD4 FP inh inactive, PRMT1 inh inactive, TCR CD3 inh inactive, Fam108B counter inactive, PME-1 primary inactive and SIAE primary inactive.
For CCOc1ccccc1N1C(=O)CC(Nc2ccc(N3CCOCC3)cc2)C1=O (stereo not given) the results were PAD4 FP inh 19, PRMT1 inh inactive, TCR CD3 inh inactive, Fam108B counter inactive, PME-1 primary inactive and SIAE primary inactive.
`O=C(CCCN1C(=O)/C(=C\c2cccs2)SC1=S)Nc1cccc(C(=O)O)c1` gave PAD4 FP inh inactive, PRMT1 inh inactive, TCR CD3 inh inactive, Fam108B counter inactive, PME-1 primary inactive and SIAE primary inactive.
Screening O=C(O)CSC1CC(=O)N(c2cccc(Cl)c2)C1=O (stereo not given) returned PAD4 FP inh inactive, PRMT1 inh inactive, TCR CD3 inh inactive, Fam108B counter inactive, PME-1 primary inactive and SIAE primary inactive.
Screening CN(C)c1ccc(NC(=O)Nc2ccc3snnc3c2)cc1 returned PAD4 FP inh inactive, PRMT1 inh inactive, TCR CD3 inh inactive, Fam108B counter inactive, PME-1 primary 32 and SIAE primary inactive.
For Cc1cc(C)cc(NC(=O)OC2CCC23CCCCC3)c1 (stereo not given) the results were PRMT1 inh inactive and SIAE primary inactive.
`CCOc1ccc(S(=O)(=O)Nc2ccc(C(=O)NNC(=O)c3ccncc3)cc2)cc1` gave PAD4 FP inh inactive, PRMT1 inh inactive, TCR CD3 inh inactive, Fam108B counter inactive, PME-1 primary inactive and SIAE primary inactive.
`COc1ccc(C(=O)NCc2ccc3c(c2)cc(C)n3C)cc1OC` gave PAD4 FP inh inactive, PRMT1 inh 24, TCR CD3 inh inactive, Fam108B counter inactive, PME-1 primary inactive and SIAE primary inactive.
For Brc1ccc(/C=N/Nc2nc3ccccc3o2)cc1 the results were PAD4 FP inh inactive, PRMT1 inh inactive, TCR CD3 inh inactive, Fam108B counter inactive, PME-1 primary 31 and SIAE primary inactive.
Screening O=[N+]([O-])c1cccc(-c2ccc(CN3CCN(c4ccccc4)CC3)o2)c1 returned PAD4 FP inh inactive, PRMT1 inh inactive, TCR CD3 inh inactive, Fam108B counter inactive, PME-1 primary inactive and SIAE primary inactive.
For CCc1c(O)nc(SCC(=O)N2CCOCC2)n(-c2ccccc2)c1=O the results were PAD4 FP inh inactive, PRMT1 inh inactive, TCR CD3 inh inactive, Fam108B counter inactive, PME-1 primary inactive and SIAE primary inactive.
`CCC[C@H]1[C@@H](OC(=O)N2CCCC2)CC[C@@]23CCCN2C(=O)CCC[C@@H]13` gave PRMT1 inh inactive and SIAE primary inactive.
Screening COc1ccc(/C=N/Nc2nc3ccccc3o2)cc1O returned PAD4 FP inh inactive, PRMT1 inh inactive, TCR CD3 inh inactive, Fam108B counter inactive, PME-1 primary 48 and SIAE primary inactive.
S=c1[nH]nc(-c2ccc3ccccc3n2)n1-c1ccccc1 was read as PAD4 FP inh inactive, PRMT1 inh 23, TCR CD3 inh inactive, Fam108B counter inactive, PME-1 primary inactive and SIAE primary inactive.
`CC(C)CC(=O)O/N=C1\C(=O)N(Cc2ccc(Cl)cc2)c2ccc([N+](=O)[O-])cc21` gave PAD4 FP inh inactive, Fam108B counter 43 and PME-1 primary 35.
Screening CCc1ccc2[nH]c(O)c(N=NC3=NC(=O)CS3)c2c1 returned PAD4 FP inh inactive, PRMT1 inh inactive, TCR CD3 inh inactive, Fam108B counter inactive, PME-1 primary 32 and SIAE primary inactive.
For Nn1c(SCC(=O)N2CCOCC2)nnc1-c1n[nH]c2c1CCC2 the results were PRMT1 inh inactive and SIAE primary inactive.

Bioassay records: PubChem BioAssay, The Scripps Research Institute Molecular Screening Center
